Source: PubChem
Pf Dd2 growth: P. falciparum Dd2 growth inhibitors, primary screen, SYBR Green fluorescence, single dose replicates; 72 h; hits give low values; activity change, % at 10 µM; 94,000 compounds, 2.3% hits; AID 1159554, 2015; in the data active = activity change below about -80%; inconclusive = no clear call, values can overlap the other calls
C diff HTS: C. difficile growth inhibitors, primary screen, HTS; 86,000 compounds, 0.25% hits; Clostridium difficile clinical isolate growth, OD600, 24 h; hits give low values; growth activity, negative = inhibition, % at 16 µg/mL (by protocol);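 active = mean growth activity at or below -80% and every replicate also at or below -80%; inconclusive = mean at or below -80% but some replicate above -80%; inactive = mean growth activity above -80%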
Hits are given with their value; ! = a repeat was not active. Shown are actives, neighbours in structure and some others; about 2.3% of the full set was active somewhere.

What do the screens show for `Cc1noc(C)c1NC(=O)Nc1ccc2c(c1)C(=O)N([C@H](C)CO)C[C@H](C)[C@H](CN(C)S(=O)(=O)c1cn(C)cn1)OCCCC[C@H](C)O2`?
Pf Dd2 growth: inactive; C diff HTS: inactive

Results for CC(C)NC(=O)N(C)C[C@@H]1Oc2ccc(NC(=O)NC3CCCCC3)cc2C(=O)N([C@@H](C)CO)C[C@@H]1C ?
Pf Dd2 growth: inactive; C diff HTS: inactive

What do the screens show for `C[C@H](CO)N1C[C@H](C)[C@H](CN(C)Cc2ccccc2)Oc2ncc(C3=CCCC3)cc2C1=O`?
Pf Dd2 growth: inactive; C diff HTS: inactive

What do the screens show for `C[C@@H]1CCCCO[C@H](CN(C)C(=O)Cc2ccccc2)[C@@H](C)CN([C@@H](C)CO)C(=O)c2cc(NC(=O)Nc3ccc(C(F)(F)F)cc3)ccc2O1`?
Pf Dd2 growth: -87; C diff HTS: inactive

Results for Cc1ccc(S(=O)(=O)Nc2ccc3c(c2)C(=O)N([C@H](C)CO)C[C@H](C)[C@@H](CN(C)C(=O)Nc2cccc4ccccc24)OCCCC[C@H](C)O3)cc1 ?
Pf Dd2 growth: inactive; C diff HTS: inactive

What do the screens show for `Cc1ccc(S(=O)(=O)N(C)C[C@@H]2Oc3cc(C#Cc4ccncc4)ccc3S(=O)(=O)N([C@@H](C)CO)C[C@@H]2C)cc1`?
Pf Dd2 growth: -85; C diff HTS: inactive

How did CCCN1[C@@H]2Cn3c(ccc(-c4ccccc4F)c3=O)[C@H]1[C@@H](C(=O)NCc1ccccn1)[C@@H]2CO do in these assays?
Pf Dd2 growth: inactive; C diff HTS: inactive

How did COc1ccc(S(=O)(=O)N(C)C[C@@H]2Oc3ccc(NS(=O)(=O)c4ccc(Cl)cc4)cc3CC(=O)N([C@@H](C)CO)C[C@@H]2C)cc1 do in these assays?
Pf Dd2 growth: -83; C diff HTS: inactive

Results for CNC[C@H]1Oc2c(NC(=O)Nc3ccccc3)cccc2C(=O)N([C@H](C)CO)C[C@@H]1C ?
Pf Dd2 growth: inactive; C diff HTS: inactive

How did CNC[C@H]1Oc2ccc(NC(=O)CCCN(C)C)cc2C(=O)N([C@@H](C)CO)C[C@H]1C do in these assays?
Pf Dd2 growth: inactive; C diff HTS: inactive

Results for C[C@@H]1CN([C@H](C)CO)C(=O)c2cccc(NC(=O)c3ccc(-c4nccs4)cc3)c2O[C@H]1CN(C)Cc1ccc(C(=O)Nc2ccccc2N)cc1 ?
Pf Dd2 growth: -91; C diff HTS: inactive

What do the screens show for `C[C@@H]1CCCCO[C@H](CN(C)C(=O)Nc2ccc(C(F)(F)F)cc2)[C@@H](C)CN([C@H](C)CO)C(=O)c2cc(NC(=O)Nc3ccc(F)cc3)ccc2O1`?
Pf Dd2 growth: inactive; C diff HTS: inactive

How did C[C@@H]1CCCCO[C@H](CN(C)C(=O)Nc2cccc3ccccc23)[C@H](C)CN([C@@H](C)CO)C(=O)c2cc(NC(=O)Nc3ccc(F)cc3)ccc2O1 do in these assays?
Pf Dd2 growth: -82.7; C diff HTS: inactive

How did C[C@@H]1CCCCO[C@@H](CN(C)Cc2ccc3c(c2)OCO3)[C@@H](C)CN([C@H](C)CO)C(=O)c2cc(NC(=O)Nc3cccc4ccccc34)ccc2O1 do in these assays?
Pf Dd2 growth: inactive

What do the screens show for `C[C@H](CO)N1C[C@H](C)[C@H](CN(C)C(=O)Nc2cccc3ccccc23)Oc2ccc(NC(=O)Nc3ccc(C(F)(F)F)cc3)cc2C1=O`?
Pf Dd2 growth: inactive; C diff HTS: inactive

How did C[C@@H]1CCCCO[C@H](CN(C)Cc2ccc(C(F)(F)F)cc2)[C@@H](C)CN([C@@H](C)CO)C(=O)c2cc(NC(=O)Nc3ccc4c(c3)OCO4)ccc2O1 do in these assays?
Pf Dd2 growth: -81

How did O=C(C[C@H]1CC[C@H]2[C@@H](COC[C@H](O)CN2S(=O)(=O)c2ccccc2)O1)N1CCOCC1 do in these assays?
Pf Dd2 growth: inactive; C diff HTS: inactive

Results for Cc1noc(C)c1NC(=O)Nc1ccc2c(c1)C(=O)N([C@@H](C)CO)C[C@H](C)[C@@H](CN(C)Cc1ccc(Cl)c(Cl)c1)OCCCC[C@@H](C)O2 ?
Pf Dd2 growth: -85; C diff HTS: inactive

Results for C[C@@H]1CN([C@@H](C)CO)C(=O)c2cc(NS(=O)(=O)c3ccc(F)cc3)ccc2O[C@@H]1CN(C)C(=O)Nc1cccc2ccccc12 ?
Pf Dd2 growth: inactive; C diff HTS: inactive

How did N#Cc1cccc(-c2ccc3c(c2)[C@@H]2[C@@H](CCN2Cc2cncnc2)[C@@H](CO)N3)c1 do in these assays?
Pf Dd2 growth: inactive; C diff HTS: inactive

How did Cc1ccc(S(=O)(=O)Nc2ccc3c(c2)C(=O)N([C@@H](C)CO)C[C@@H](C)[C@@H](CN(C)C(=O)Nc2cccc4ccccc24)OCCCC[C@H](C)O3)cc1 do in these assays?
Pf Dd2 growth: -84; C diff HTS: inactive

How did O=C(c1cccnc1)N1CC(=O)N2[C@@H](CO)[C@H](c3ccc(-c4cccnc4)cc3)[C@@H]2C1 do in these assays?
Pf Dd2 growth: inactive; C diff HTS: inactive

How did COc1ccc(-c2ccc(C3[C@H]4CNC[C@@H]3N4C(=O)Nc3ccc(C(F)(F)F)cc3)cc2)cc1 (stereo not given in full) do in these assays?
Pf Dd2 growth: -84!; C diff HTS: -99!

What do the screens show for `CC(C)(C)[Si](C)(C)OC[C@@H]1[C@H]2c3ccccc3O[C@]1(C)NC(=S)N2C(=O)c1ccccc1`?
C diff HTS: inactive

Results for O=C(N[C@@H]1CC[C@H](CCNS(=O)(=O)c2ccc(F)cc2)O[C@@H]1CO)C1CC1 ?
Pf Dd2 growth: inactive; C diff HTS: inactive

What do the screens show for `CN1c2ccc(C#Cc3cccnc3)cc2[C@@H]2[C@@H](CCN2S(=O)(=O)c2ccccc2F)[C@@H]1CO`?
Pf Dd2 growth: -88; C diff HTS: inactive

How did C[C@@H](NC(=O)C[C@@H]1C[C@H]2c3cc(NC(=O)CC4CC4)ccc3O[C@H]2[C@H](CO)O1)c1ccccc1 do in these assays?
Pf Dd2 growth: inactive; C diff HTS: inactive

What do the screens show for `COc1ccc2c3c([nH]c2c1)[C@@H](CO)N(C(=O)CN(C)C)CC31CCN(Cc2ccccc2)CC1`?
Pf Dd2 growth: inconclusive; C diff HTS: inactive

Results for C[C@@H]1CCCCO[C@H](CN(C)C(=O)Nc2ccc(F)cc2)[C@H](C)CN([C@H](C)CO)C(=O)c2cc(NC(=O)C3CCCCC3)ccc2O1 ?
Pf Dd2 growth: -81; C diff HTS: inactive

Results for COc1cccc(S(=O)(=O)N2CC3(CCN(C)CC3)c3c([nH]c4cc(OC)ccc34)[C@H]2CO)c1 ?
Pf Dd2 growth: inactive; C diff HTS: inactive

What do the screens show for `C/C=C/c1ccc([C@H]2[C@@H](CO)N(C(=O)CC)C23CN(C(=O)c2ccccc2)C3)cc1`?
Pf Dd2 growth: inactive; C diff HTS: inactive

How did C[C@@H]1CN([C@@H](C)CO)C(=O)c2cc(NC(=O)c3ccccc3)ccc2O[C@@H](C)CCCCO[C@@H]1CN(C)C(=O)Nc1cccc2ccccc12 do in these assays?
Pf Dd2 growth: -87; C diff HTS: inactive

What do the screens show for `COc1ccc2c3c([nH]c2c1)[C@@H](CO)N(C(=O)C1CCC1)CC31CN(Cc2cccc(F)c2)C1`?
Pf Dd2 growth: inactive; C diff HTS: inactive

How did COc1cccc(NC(=O)N2[C@H](CO)[C@@H](c3ccccc3)[C@H]2CNC(C)C)c1 do in these assays?
Pf Dd2 growth: inactive; C diff HTS: inactive

What do the screens show for `COc1cccc(CN2CC3(CN(CC4CCOCC4)C3)c3c([nH]c4cc(OC)ccc34)[C@@H]2CO)c1`?
Pf Dd2 growth: inactive; C diff HTS: inactive

How did COc1cccc(S(=O)(=O)N(C)C[C@@H]2OCc3ccccc3-c3c(n(C)c4ccccc34)C(=O)N([C@@H](C)CO)C[C@H]2C)c1 do in these assays?
Pf Dd2 growth: inactive; C diff HTS: inactive

How did COc1ccc(S(=O)(=O)N2CC3(CN(Cc4ccncc4)[C@H](CO)c4[nH]c5cc(OC)ccc5c43)C2)cc1 do in these assays?
Pf Dd2 growth: inactive; C diff HTS: inactive
